tim10-1 inh – tim10-1 yeast growth inhibition; 2.2% of 330,000 active; inhibition, % at 20 µM; AID 463190; S. cerevisiae tim10-1 ts strain growth, BacTiter-Glo, 24 h;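 active = inhibition of at least 40%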;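 also: mutant grown at 25 °C; 0% = DMSO wells with yeast and 100% = wells holding no yeast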
NLRP3 yeast inh – blocks the NALP3 inflammasome reconstituted in yeast; Yeast reconstituted NLRP3/ASC/caspase-1, beta-gal luminescence, 24 h; inhibition, % at 10 µM; 0.39% of 330,000 active; AID 2825;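 active = inhibition of 50% or more; inactive = inhibition below 50%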;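 also: plate controls were induced DMSO wells for no effect and uninduced yeast grown without galactose for full effect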
tim23-1 inh – growth inhibitors of tim23-1 mutant yeast; 1.3% of 330,000 active; inhibition, % at 20 µM; S. cerevisiae tim23-1 growth, BacTiter-Glo luminescence, 24 h;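 active = growth inhibition of the mutant yeast at or above 50%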;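 also: temperature-sensitive mutant grown at 25 °C; plate controls were DMSO-treated mutant yeast for no effect and medium wells lacking yeast for full effect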
NALP1 inh – blocks the NALP1 inflammasome reconstituted in yeast | S. cerevisiae NALP1/ASC/caspase-1 growth, X-gal OD620, 72 h | 0.61% of 280,000 active | inhibition, % at 10 µM; in the data active = inhibition mostly above about 24%, no sharp cut-off; inactive = mostly below about 32%
TIM10 inh – inhibits growth of TIM10 yeast strain; S. cerevisiae TIM10 strain growth, BacTiter-Glo luminescence, 24 h; inhibition, % at 10 µM; 1.4% of 330,000 active;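 active = inhibition of 40% or more at the single tested concentration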;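 also: wild-type TIM10 isogenic control strain grown at permissive 25 °C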
TIM10 conf – confirmation of TIM10 yeast growth inhibitors; shares compounds with TIM10 inh; S. cerevisiae tim10 strain growth, BacTiter-Glo luminescence, 24 h; inhibition, % at 10 µM; 63% of 4,600 active; AID 463215;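 active = inhibition of yeast growth at or above a set limit in either of two replicates at 10 µM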;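 also: this counterscreen used the strain with wild-type TIM10; 0% = yeast with DMSO and 100% = medium wells lacking yeast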
* = called active by the depositor; x = no result given. Most compounds without a hit are left out; they make up all but 4.1% or so of the library.

SMILES	tim10-1 inh	NLRP3 yeast inh	tim23-1 inh	NALP1 inh	TIM10 inh	TIM10 conf
COc1ccc(N=C2S/C(=C\c3ccc(OCC(=O)O)cc3)C(=O)N2CCc2c[nH]c3ccccc23)cc1	25.2	21.7	19.5	-5.3	2.3	x
O=C(Nc1ccc(Cl)c([N+](=O)[O-])c1)C(Sc1ccccc1)c1ccccc1 (stereo unspecified)	27.1	21.8	31.9	11.1	41.8*	43.0*
COc1ccc(C2=NOC(C(=O)Nc3cc(C)on3)C2)cc1OC (stereo unspecified)	-21.8	-3.1	9.5	x	-1.1	x
CC(NC(=O)COc1ccc(N(C)S(=O)(=O)c2ccccc2)cc1)c1ccccc1 (stereo unspecified)	16.5	20.7	26.9	12.9	-6.5	x
CN(c1ccccc1C(=O)O)S(C)(=O)=O	13.3	7.0	7.1	8.1	2.1	x
CC1CCCCC12NC(=O)N(CC(=O)NCCc1ccc(F)cc1)C2=O (stereo unspecified)	0.3	3.4	-0.2	x	-0.9	x
COCCNC(=S)N/N=C/c1c2ccccc2cc2ccccc12	27.8	18.3	34.6	-10.8	41.1*	37.1*
S=C(NCCc1ccccc1)N/N=C/c1c(Cl)cccc1Cl	11.4	-9.7	13.4	2.0	33.2	x
CC(C)c1ccc(NC(=O)C2CCN(S(=O)(=O)c3ccc4c(c3)C(C)(C)C(=O)N4C)CC2)cc1	10.1	-1.0	10.6	16.3	3.4	x
CCCCCn1c(CCNC(=O)c2cccs2)nc2ccccc21	37.6	27.3	47.7	4.7	41.2*	30.8
O=C(COc1cccc2ccccc12)Nc1nc2ccccc2[nH]1	15.0	37.1	19.8	3.9	41.2*	20.1
COc1ccc(CNC(=O)CNC(C)c2ccc(F)cc2)cc1 (stereo unspecified)	8.1	24.0	4.9	8.7	-5.6	x
CS(=O)(=O)N(CC(=O)Nc1cccc(Br)c1)Cc1ccccc1	18.3	8.0	27.2	2.8	6.9	x
OCC[C@@H]1C[C@@H](O)[C@H](O)[C@]2(CCc3ccccc3O2)O1	-26.9	5.4	-8.2	33.5	-9.0	x
C/C(=C\c1ccccc1)C(=O)Nc1ccc(Cl)cn1	7.8	-3.8	29.8	-11.8	-1.8	x
Cc1cccc(C(=O)N/C(=C\c2ccco2)C(=O)N2CCCC2)c1	2.3	20.1	0.2	19.0	-2.3	x
Cc1c(C(=S)Nc2ccccc2)cnn1-c1ccc([N+](=O)[O-])cc1	38.3	40.2	44.4	19.1	42.8*	-0.8
CC(C)C1N=C(c2ccc3c(c2)OCO3)CC(c2ccccc2O)N1 (stereo unspecified)	15.6	13.3	15.3	18.5	19.2	x
CC(=O)OCCC(NS(=O)(=O)OCC(Cl)(Cl)Cl)c1ccccc1 (stereo unspecified)	15.9	0.0	20.8	17.6	10.6	x
COc1ccc(NC(C)C(=O)Nc2cc(C(F)(F)F)ccc2N2CCOCC2)c(OC)c1 (stereo unspecified)	28.4	11.0	32.8	39.4	40.6*	14.6
CN(c1ccccc1)S(=O)(=O)c1cccc(NC(=O)C2CCCO2)c1 (stereo unspecified)	-0.5	7.7	2.4	x	-0.5	x
COc1cc(OC)cc(C(=O)NC(=S)NCCc2ccccc2)c1	22.4	-3.1	48.4	5.3	44.0*	18.1
Cn1c(SCc2ccc3c(c2)OCO3)nnc1-c1ccccc1	-2.9	24.1	29.7	x	97.1*	10.9
COc1ccc2oc(=O)c(-c3nnc(N)s3)cc2c1	37.3	1.2	35.9	24.5	62.4*	60.4*
N/C(=N\OC(=O)c1ccc(Cl)cc1)c1ccccn1	37.2	13.8	48.4	11.5	61.7*	47.2*
SMILES	tim10-1 inh	NLRP3 yeast inh	tim23-1 inh	NALP1 inh	TIM10 inh	TIM10 conf
COc1ccc(Cl)cc1C(=O)Nc1ccc2c(c1)OCCO2	17.5	34.7	42.6	13.6	16.3	x
C/C(=N\Nc1ccc(S(=O)(=O)N2CCCCC2)cn1)c1ccc(O)cc1	26.0	2.1	34.8	x	39.3	x
COc1ccc(C(CNC(=O)Nc2cccc(C)c2)N2CCN(C)CC2)cc1 (stereo unspecified)	-1.6	19.6	-3.1	-33.5	-16.4	x
O=C(Nc1nc(-c2ccccc2)cs1)C1COc2ccccc2O1 (stereo unspecified)	23.5	7.8	43.7	4.3	41.1*	34.9*
Cc1cc(C)nc(N/N=C/c2ccccc2OCc2cccc(Br)c2)n1	39.4	29.7	38.8	33.2	48.3*	1.5
Cc1ccccc1-c1cn(-c2ccccc2)c(=S)[nH]1	15.5	25.1	37.2	0.8	40.6*	50.5*
CCn1cc(Br)c(C(=O)Nc2ccc(Cl)c(Cl)c2)n1	38.0	-4.2	24.3	13.6	61.8*	45.2*
O=C(NC1CCCCCC1)c1cc(S(=O)(=O)N2CCOCC2)ccc1N1CCCCC1	23.3	6.9	23.7	-1.0	43.7*	31.4
O=C(C1CC1)N1CCc2cc(Br)cc(S(=O)(=O)N3CCCCCC3)c21	-1.5	0.7	-32.7	34.7	47.2*	-65.9
Cc1ccc(CC(=O)OCC(=O)NC2CCCC(C)C2C)cc1C (stereo unspecified)	24.2	5.4	4.9	-4.3	50.2*	14.2
COc1ccc(NC2=C(NCCO)C(=O)c3ccccc3C2=O)cc1	30.5	8.7	19.9	30.4	13.9	x
COc1ccc(Cl)cc1NS(=O)(=O)c1cccc(C(=O)NCCCN2CCCC2=O)c1	3.4	8.4	4.2	6.3	3.9	x
CNC(=O)c1cc2c(ccc3ccccc32)o1	37.7	19.6	37.5	2.8	61.3*	58.7*
CC(=O)/C(=C/c1ccc(N(C)C)cc1)C(=O)c1ccccc1	15.2	-10.6	17.8	19.8	40.8*	-16.8
COc1ccc(OCc2cc(C(=O)N(Cc3nccn3C)C(C)C)no2)c2ccccc12	25.4	16.4	20.4	9.2	2.5	x
CC(C)Cn1c(SCC(N)=O)nnc1-c1cccc(S(=O)(=O)N2CCOCC2)c1	-16.5	11.4	1.2	x	58.0*	-6.1
CC(Nc1nc(-c2ccccc2F)nc2ccccc12)c1ccccc1 (stereo unspecified)	37.4	12.4	41.4	1.9	36.5	x
O=C(Nc1ccc(Cc2ccncc2)cc1)c1ccc(Br)o1	6.4	26.9	34.2	40.0	44.4*	35.7*
Cc1cc(OCC(=O)N(Cc2ccco2)c2c(N)n(Cc3ccccc3)c(=O)[nH]c2=O)ccc1Cl	18.2	1.4	15.8	x	0.7	x
CCOC(=O)C1=C(O)c2ccccc2C(=O)/C1=C\c1ccc(CC)cc1	x	x	x	40.8	x	x
Nc1cc(=O)[nH]n1C1CCCCC1	-6.0	12.6	11.9	-1.2	-4.2	x
CC(C)(C)C(=O)NC(=S)Nc1cc(C(F)(F)F)ccc1N1CCOCC1	38.6	4.8	37.5	-14.9	47.6*	25.1
COc1cc(/C=C2\SC(=O)NC2=O)ccc1Oc1ccc([N+](=O)[O-])cc1[N+](=O)[O-]	16.6	7.7	2.8	3.4	7.8	x
CCOC12NC(=O)CC(=O)N1C(c1ccccc1)=CS2 (stereo unspecified)	35.9	10.6	43.3	-21.4	42.5*	28.1
O=C(CCS(=O)(=O)c1ccccc1)N(CCCN1CCOCC1)c1nc2ccc(F)cc2s1	29.7	45.3	34.6	x	56.1*	64.7*
Cc1ccccc1Cn1c(Cc2ccccc2)nc2ccccc21	36.3	-52.0	45.7	18.4	41.8*	45.2*

From PubChem
